The source of these data is PubChem BioAssay AID1851 (National Center for Advancing Translational Sciences (NCATS), 2009).

Structures are written as SMILES. The campaign covered roughly 16,000 compounds. About 5,700 (36%) were called active. Roughly 24% stayed inconclusive and do not appear here. Calls come from the whole dose curve; as a rule, active = well fitted curve in the direction sought with a large enough effect; inconclusive = small, poorly fitted or top-dose-only effect, or effect the other way; inactive = no such curve, though single readings can be large or run the other way. The list shows a part of the results. Numbered stars: 1 amine (or outer) side, 2 acyl side, 3 side chain; on linkers, the order of the positions; unused ones are H or OH. Bridge positions count the residues as written; N and C are the ends. Square brackets hold non-standard residues; d marks the D form. Peptide text beside a SMILES is read from it. I, II: the chains in the order shown. Actinocin(9to1) = Cc1c2oc3c(C)ccc(C(=O)[*:1])c3nc-2c(C(=O)[*:2])c(N)c1=O; aThr = C[C@H](O)[C@H](N)C(=O)O; NMeV = CN[C@H](C(=O)O)C(C)C; Sar = CNCC(=O)O
% is set by controls: 0 for no effect and ±100 for the full control effect.

For the assay, the target named is Cytochrome P450 1A2 (Homo sapiens) (UniProt P05177). The assay is described as follows: Cytochrome panel assay with activity outcomes. Conditions: recombinant CYP, pro-luciferin dealkylation, luminescence, p450-cyp1a2; series mostly up to 57.1 µM.
Sequence of Cytochrome P450 1A2 (Homo sapiens) (P05177 whole entry, looked up): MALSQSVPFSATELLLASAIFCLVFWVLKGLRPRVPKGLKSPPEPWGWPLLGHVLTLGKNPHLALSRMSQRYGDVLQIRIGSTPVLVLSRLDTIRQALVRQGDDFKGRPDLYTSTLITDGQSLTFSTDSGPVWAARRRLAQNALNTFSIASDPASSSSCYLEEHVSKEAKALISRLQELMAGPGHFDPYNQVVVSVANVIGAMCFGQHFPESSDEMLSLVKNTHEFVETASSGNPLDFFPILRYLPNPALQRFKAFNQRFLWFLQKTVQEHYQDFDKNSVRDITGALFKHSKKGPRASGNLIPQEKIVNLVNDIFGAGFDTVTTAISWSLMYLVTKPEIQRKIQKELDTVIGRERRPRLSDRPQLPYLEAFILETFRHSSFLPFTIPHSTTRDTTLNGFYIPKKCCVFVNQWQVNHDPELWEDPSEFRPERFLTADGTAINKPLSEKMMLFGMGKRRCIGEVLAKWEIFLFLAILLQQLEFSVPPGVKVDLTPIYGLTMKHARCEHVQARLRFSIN
As to `NC(=O)c1csc(-c2ccc(CO)o2)n1`, the activity, negative = inhibition is -13.1% [at 11.4 µM] (inactive).
For the compound `O=C(NCCO[N+](=O)[O-])c1cccnc1`, the AC50 result was “inactive”.
Still for that read-out and setting: next, `COc1ccccc1CNc1ncncc1-c1ccc(C(=O)N(C)C)cc1`: 12.6 µM (active); `Cc1ccc(COc2ccc(Br)cc2/C=N/O)cc1`: 1.58 µM (active).
For `COc1ccc(C(=O)NNC(=O)Cc2ccc(-c3ccccc3)cc2)cc1OC`, the AC50 entry is “inactive”.
The same measure, in the same setting: next, `O=[N+]([O-])c1ccc(Cl)c(CNc2ncnc3c2ncn3[C@@H]2CCCCO2)c1`: 5.01 µM (active); `CCCC1(C(=O)OC)C=C2C(=C(c3ccccc3)C(=O)C2C)CN1` (stereo not given): 15.8 µM (active).
Regarding `Cc1ccc(NC(=S)/C(=C(\[O-])c2ccc(C)c([N+](=O)[O-])c2)[n+]2ccccc2)cc1C`, the concentration at half-maximal activity (AC50) is 14.1 µM (active).
Consider `O=C(CCc1ccccc1)Nc1nncs1`, for which the concentration at half-maximal activity (AC50) is 10 µM (active).
For `Cc1nc(SCC(=O)Nc2c(C)n(C)n(-c3ccccc3)c2=O)nc(C)c1C`, the AC50 result was “inactive”.
Still for that read-out and setting: the figure for `O=C1N=C(N2CCOCC2)S/C1=C\C=C/c1ccccc1` is 14.1 µM (active); for `Cc1cc(N)ccc1NC(=O)c1ccccc1` it is 3.16 µM (active).
Still for that read-out and setting: the figure for `O=c1[nH][nH]cc1C=Nc1ccccc1O` is 10 µM (active); for `COc1cc(C)c(Br)cc1S(=O)(=O)NCc1ccccc1` it is 10 µM (active).
Same read-out and setting: next, `CS(=O)(=O)Nc1ccc(S(=O)(=O)N2CCOCC2)cc1`: “inactive”.
Regarding `CN(C)c1ccc(-c2nc(NCCc3cnc[nH]3)c3ccccc3n2)cc1`, the AC50 was 0.631 µM (active).
The same measure, in the same setting: next, `Cc1c2oc3c(C)ccc(C(=O)N[C@@H]4C(=O)N[C@@H](C(C)C)C(=O)N5CCC[C@@H]5C(=O)N(C)CC(=O)N(C)[C@@H](C(C)C)C(=O)O[C@H]4C)c3nc-2c(C(=O)N[C@@H]2C(=O)N[C@@H](C(C)C)C(=O)N3CCC[C@@H]3C(=O)N(C)CC(=O)N(C)[C@@H](C(C)C)C(=O)O[C@H]2C)c(N)c1=O` (I: [aThr]V[dP][Sar][NMeV] / II: [aThr]V[dP][Sar][NMeV]; ester I:1-I:C, II:1-II:C; linker I:N-II:N via Actinocin(9to1)): “inactive”; `CC(C)NCCOCCSc1ccc(Cl)cc1`: 5.01 µM (active); `CCOc1ccc(OCCOc2ncnc3ccccc23)cc1`: 12.6 µM (active).
Same read-out and setting: the figure for `COc1ccc(-c2ccc(C(=S)N3CCN(C(C)=O)CC3)o2)cc1` is 2.24 µM (active); for `CCOc1ccc(-n2cc(C(=O)NCc3ccco3)c3cc(OC)c(OC)cc3c2=O)cc1` it is “inactive”; for `CC(=O)N1CCN(S(=O)(=O)c2ccccc2)C1c1ccccc1` (stereo not given) it is “inactive”.
Still for that read-out and setting: next, `Cc1sc(NC(=O)c2ccc(OCC(C)C)cc2)c(C(N)=O)c1-c1ccc(Cl)cc1Cl`: “inactive”; `CC(C)(C)NS(=O)(=O)c1ccc(NC(=O)NC2CCCCC2)cc1`: “inactive”; `Cc1ccc(/C=N/n2c(-c3cccs3)n[nH]c2=S)cc1`: 0.282 µM (active).
Take `CN(C)CCCn1c2c3ccccc3ccc2c2oc(=O)c3ccccc3c21`: the AC50 is 0.316 µM (active).
Consider `Cc1noc(C)c1C(=O)N1CCC2(CCCN(c3ccccc3)C2)CC1`, for which the AC50 result is “inactive”.
On to `CC(C)CO/N=C1/C[C@@H](O)[C@@H](O)[C@@H]2[C@H]3C(=O)N(c4ccc(F)cc4F)C(=O)[C@@H]3CC[C@@H]12`, for which the activity, negative = inhibition is -0.174% [at 11.4 µM] (inactive).
On to `O=CN1CCN(C[C@H](O)CN2CCCCC2)CC1`, for which the activity, negative = inhibition is -17.6% [at 2.29 µM] (inactive).
As to `COc1ccccc1CN1CCCC2(CCN(C(=O)c3c(C)noc3C)CC2)C1`, the AC50 result was “inactive”.
Regarding `O=C(Nc1ncn[nH]1)c1ccc([N+](=O)[O-])cc1[N+](=O)[O-]`, the AC50 result is “inactive”.
Still for that read-out and setting: the figure for `O=C(CSc1nnc2c3ccccc3c3ccccc3c2n1)Nc1ccccc1` is 1.12 µM (active).
In the case of `O=C(CSc1nnc2sc3ccccc3n12)NCc1ccco1`, the half-maximal activity concentration (AC50) is 10 µM (active).
Same read-out and setting: next, `CC(C)(C)NC(=O)CN(Cc1cccs1)C(=O)CCC(=O)Nc1nccs1`: “inactive”.
Same read-out and setting: the entry for `CC1Cc2ccccc2N1C(=O)C1CCCCN1S(=O)(=O)c1ccccc1` (stereo not given) is “inactive”; for `Cc1cccc(/C=N\Nc2cn[nH]c(=O)c2Cl)c1` it is 5.01 µM (active).
On the same count and under the same terms, next, `CCn1c(COc2ccc(OC)cc2)nc2ccccc21`: 14.1 µM (active); `COCCCNC(=O)CCC(=O)Nc1ccc2nc(N3CCOCC3)cc(C)c2c1`: “inactive”.
In the case of `COc1cc(NS(=O)(=O)c2ccc(N)cc2)nc(OC)n1`, the activity, negative = inhibition was 1.22% [at 25.6 µM] (inactive).
With `CCCCN(C(=O)NC(=O)Nc1ccccc1OCC)S(C)(=O)=O`, the concentration at half-maximal activity (AC50) was 20 µM (active).
On the same count and under the same terms, the figure for `CCCNC(=O)c1c(C)cc(=O)oc1C` is 11.2 µM (active); for `CCOC(=O)c1sc(N(Cc2ccccc2)C(=O)CN2C(=O)CN(C)C2=O)nc1C` it is 20 µM (active); for `CS(=O)(=O)Nc1cccc(-c2cncnc2NCc2ccccc2)c1` it is 25.1 µM (active).
Same read-out and setting: the entry for `COc1ccccc1CN1CC[C@@]2(CCCN(C(=O)c3c(C)noc3C)C2)C1` is “inactive”; for `CCOC(=O)Nc1nc(-c2ccccc2)c(C)s1` it is 0.2 µM (active).
As for `COC(=O)C/C=C\[C@@H](C)[C@@H]1C=C[C@H](OC(C)=O)[C@H](COC(C)=O)O1`, the activity, negative = inhibition is -1.57% [at 11.4 µM] (inactive).
Regarding `COc1ccc(CNCCc2ccccc2)cc1OCC(N)=O`, the AC50 entry is “inactive”.
Still for that read-out and setting: next, `CCOC(=O)/C(C#N)=C1/C=CN(C)C=N1`: “inactive”.
Same read-out and setting: the figure for `COCC(=O)N(C)c1nnc(-c2ccc([N+](=O)[O-])cc2)s1` is 3.16 µM (active).
Consider `Cc1nc(Sc2ccccc2)c(C#N)cc1-c1ccccc1`, for which the AC50 was 1.26 µM (active).
Same read-out and setting: the entry for `CC1(C)Cc2c(sc3nc(SCC(=O)NCc4ccccc4)n(-c4ccccc4)c(=O)c23)CS1` is “inactive”; for `O=C1CCN(S(=O)(=O)c2ccccc2)N1` it is “inactive”.
The same measure, in the same setting: next, `CC(C)(C)c1ccc(S(=O)(=O)/C=C\C#N)cc1`: 1.58 µM (active).
The same measure, in the same setting: the figure for `COc1cccc(-c2nc(NC3CCNCC3)c3ccccc3n2)c1` is 12.6 µM (active); for `O=c1c2ccccc2ncn1CCCSc1ccccc1` it is 7.08 µM (active).

For orientation: AC50 means the concentration giving half of the maximal activity seen.
